The full ranking holds about 3,200 compounds; the median of “TSA(without NAD+) / Primary screening (TSA) / delta Tm (K)” is about -0.07, and the highest 2% start at about 0.37. Many of the other results were omitted from the sample, so the highest values are more common in it than they were.
Biological target: NAD-dependent deacetylase Sirtuin 1 (human, UniProt Q96EB6)
Experiment: primary screen, delta tm
Set-up: single well (n = 1)
Details: 10 µM
Summary of the method: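 Thermal shift of Sirtuin 1 measured without NAD+, compound at 10 µM (n = 1); value is ΔTm, with hits defined as ΔTm > 0.45 K or < −1.5 K. Hits retested at 5, 10, 20 µM (n = 4) and counterscreened on bovine carbonic anhydrase and ABL1 SH2 domain.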

Chain of NAD-dependent deacetylase Sirtuin 1 (Q96EB6 2-747 limits assumed): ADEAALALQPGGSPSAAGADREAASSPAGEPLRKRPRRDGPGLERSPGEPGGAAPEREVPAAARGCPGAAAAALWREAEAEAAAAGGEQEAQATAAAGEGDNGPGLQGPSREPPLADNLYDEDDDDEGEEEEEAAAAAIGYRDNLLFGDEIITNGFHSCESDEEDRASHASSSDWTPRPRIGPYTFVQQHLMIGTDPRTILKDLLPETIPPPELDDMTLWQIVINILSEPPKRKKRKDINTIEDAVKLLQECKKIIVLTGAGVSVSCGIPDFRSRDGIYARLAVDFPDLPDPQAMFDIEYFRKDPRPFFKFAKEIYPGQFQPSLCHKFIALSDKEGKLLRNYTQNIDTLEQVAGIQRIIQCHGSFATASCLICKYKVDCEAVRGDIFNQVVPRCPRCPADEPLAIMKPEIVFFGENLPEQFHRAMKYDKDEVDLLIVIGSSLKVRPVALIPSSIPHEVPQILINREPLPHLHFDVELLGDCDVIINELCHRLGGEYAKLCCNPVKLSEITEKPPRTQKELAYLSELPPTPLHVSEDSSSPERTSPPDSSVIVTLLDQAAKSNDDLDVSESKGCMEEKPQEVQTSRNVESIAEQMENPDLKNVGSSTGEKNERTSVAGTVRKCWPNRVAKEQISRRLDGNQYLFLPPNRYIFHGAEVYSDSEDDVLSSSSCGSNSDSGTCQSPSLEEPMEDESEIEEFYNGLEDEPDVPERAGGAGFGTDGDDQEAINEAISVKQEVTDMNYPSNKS

SMILES	TSA(without NAD+) / Primary screening (TSA) / delta Tm (K)
N#CC(C(=O)c1ccc(NS(=O)(=O)c2ccccc2)cc1)c1nc(-c2ccccn2)cs1 (stereo not drawn)	0.46
O=c1onc(-c2cnccn2)n1Cc1nc2cc([N+](=O)[O-])ccc2o1	-0.12
COc1cc(NC(C)C(=O)Nc2ccc(C(N)=O)cc2)cc(OC)c1OC (stereo not drawn)	-0.18
NCCOCC(=O)O	-0.23
COc1cc(/C=N/NC(=O)c2cc3c(s2)CCCC3)ccc1OCC(=O)Nc1ccc(C)cc1	-0.22
CC(C)Oc1ccc(C2C(C(=O)c3ccco3)=C(O)C(=O)N2CCCN2CCOCC2)cc1 (stereo not drawn)	-0.02
CC(=O)N1N=C(c2ccc(O)cc2)CC1c1ccccc1 (stereo not drawn)	0.07
NC(=O)c1ccc(C(=O)OCC(=O)c2cc3ccccc3o2)cc1	-0.38
Cc1ccc(N(C)S(=O)(=O)c2cccc(C(=O)Nc3ccccc3Cl)c2)cc1	0.07
CCn1c2ccccc2c2cc(NC(=O)C(C)OC(=O)c3cccc(S(=O)(=O)Nc4ccc(Cl)cc4)c3)ccc21 (stereo not drawn)	0.56
COc1ccc(C(=O)C2=C(O)C(=O)N(CCCN3CCOCC3)C2c2ccc(OC)cc2)cc1 (stereo not drawn)	-0.13
CC(=O)Nc1ccc(NC(=O)c2ccccc2SCC(=O)NC23CC4CC(CC(C4)C2)C3)cc1	-0.21
O=C(/C=C/c1ccc(F)cc1)NCCCn1ccc2ccccc21	0.08
O=C(OCc1cccc2ccccc12)C1CCCCN1c1ncccn1 (stereo not drawn)	-0.13
O=C(Cn1[nH]c(=O)c2ccccc2c1=O)Nc1ccc(N2CCN(Cc3ccccc3)CC2)cc1	0.02
NC(=O)c1ccc(OCC(=O)NC(=O)NCc2cccs2)cc1	0.03
COc1ccc(CNC(=S)NC2CCCCC2)cc1OC	-0.23
CCC(NC(=O)c1ccc(C(N)=O)cc1)C(c1ccc(C)cc1)n1cncn1 (stereo not drawn)	-0.21
Cc1cc(S(=O)(=O)NCc2ccc(C(N)=O)cc2)sc1Cl	-0.11
O=C(Nc1ccc(OC(F)F)c(Cc2ccccc2)c1)C1=COCCO1	-0.12
COc1ccc(N(C)S(=O)(=O)c2cccc(C(=O)Nc3ccc(Cl)cc3)c2)cc1	0.36
CC(C)Oc1ccc(C(=O)C2=C(O)C(=O)N(CCCN3CCOCC3)C2c2cccs2)cc1 (stereo not drawn)	-0.23
CC(=O)N1N=C(c2ccccc2)CC1c1ccc(Br)cc1 (stereo not drawn)	-0.02

SMILES	TSA(without NAD+) / Primary screening (TSA) / delta Tm (K)
Cc1ccc(-c2cc(C(=O)OC(C)C(=O)Nc3cccc([N+](=O)[O-])c3)[nH]n2)cc1 (stereo not drawn)	0.12
NC(=O)C1CCN(c2nc(CSc3ccccc3)nc3sc4c(c23)CCCC4)CC1	1.78
c1coc(CNc2ncnc3ccsc23)c1	0.05
O=C(Nc1cccc(S(=O)(=O)N2CCOCC2)c1)c1cn(-c2ccccc2)nc1-c1ccc(Cl)cc1	0.58
Cc1noc(CN2CCN(c3ncnc4c3oc3ccccc34)CC2)n1	-0.33
Cc1[nH]c2ccccc2c1CC(=O)Nc1cccc(-c2noc(=O)[nH]2)c1	0.07
COc1ccc(C(=O)C2=C(O)C(=O)N(CCCN3CCOCC3)C2c2ccccc2)cc1C (stereo not drawn)	0.06
NC(=S)c1ccc(C(=O)NCc2ccnc(OCC(F)(F)F)c2)cc1	-0.18
COc1ccc(NC(=O)C2=COCCO2)cc1Cc1ccccc1	0.45
CCc1cc2c(N3CCCC3)nc(C)nc2s1	-0.07
Cc1ccc(N(C)S(=O)(=O)c2cccc(C(=O)NCCc3c[nH]c4ccccc34)c2)cc1	0.23
O=C1/C(=C/c2cccc(O)c2)Oc2cc(O)ccc21	-0.21
O=C1NC(=S)N/C1=C\c1ccccc1OCc1ccc(C(=O)O)cc1	0.38
O=C(CCSc1ncccn1)Nc1c(Cl)cccc1Cl	-0.04
NC(=O)C1CCN(c2ncnc3sc4c(c23)CCCCC4)CC1	0.36
Cc1sc2nc(-c3cccnc3)nc(N3CCC(C(N)=O)CC3)c2c1C	0.25
c1nc(N2CCNCC2)c2sccc2n1	-0.08
COc1ccc(NC(=O)c2ccccc2NC(=O)COC(=O)C23CC4CC(CC(O)(C4)C2)C3)cc1	0.19
COc1ccc(N(C)S(=O)(=O)c2cccc(C(=O)Nc3ccc(Br)cc3F)c2)cc1	0.07
COc1ccc(N(C)S(=O)(=O)c2cccc(C(=O)Nc3ccc(-n4cnnn4)cc3)c2)cc1	0.59
CCOc1ccc(C2C(C(=O)c3ccco3)=C(O)C(=O)N2CCCN2CCOCC2)cc1 (stereo not drawn)	-0.13
Cc1nc(N2CCC(C(N)=O)CC2)c2c3c(sc2n1)CCCC3	0.56
